Assay results as given in ChEMBL document CHEMBL3988442, “University of Dundee, Small-Polar-MMV Screening Library” (2021).
For some of these results: Measured potencies and affinities stand elsewhere.

Experiments:
Parameters in all cases: scale not given: direction of the effect not stated beside the values
[1] = biological target: Protein translocase subunit SecA (Escherichia coli (strain K12)) (UniProt P10408); experiment: Assay to Identify E. coli SecA ATPase Inhibitors; assay type: functional; conditions: 30 µM
Chain of Protein translocase subunit SecA (Escherichia coli (strain K12)) (P10408 whole entry): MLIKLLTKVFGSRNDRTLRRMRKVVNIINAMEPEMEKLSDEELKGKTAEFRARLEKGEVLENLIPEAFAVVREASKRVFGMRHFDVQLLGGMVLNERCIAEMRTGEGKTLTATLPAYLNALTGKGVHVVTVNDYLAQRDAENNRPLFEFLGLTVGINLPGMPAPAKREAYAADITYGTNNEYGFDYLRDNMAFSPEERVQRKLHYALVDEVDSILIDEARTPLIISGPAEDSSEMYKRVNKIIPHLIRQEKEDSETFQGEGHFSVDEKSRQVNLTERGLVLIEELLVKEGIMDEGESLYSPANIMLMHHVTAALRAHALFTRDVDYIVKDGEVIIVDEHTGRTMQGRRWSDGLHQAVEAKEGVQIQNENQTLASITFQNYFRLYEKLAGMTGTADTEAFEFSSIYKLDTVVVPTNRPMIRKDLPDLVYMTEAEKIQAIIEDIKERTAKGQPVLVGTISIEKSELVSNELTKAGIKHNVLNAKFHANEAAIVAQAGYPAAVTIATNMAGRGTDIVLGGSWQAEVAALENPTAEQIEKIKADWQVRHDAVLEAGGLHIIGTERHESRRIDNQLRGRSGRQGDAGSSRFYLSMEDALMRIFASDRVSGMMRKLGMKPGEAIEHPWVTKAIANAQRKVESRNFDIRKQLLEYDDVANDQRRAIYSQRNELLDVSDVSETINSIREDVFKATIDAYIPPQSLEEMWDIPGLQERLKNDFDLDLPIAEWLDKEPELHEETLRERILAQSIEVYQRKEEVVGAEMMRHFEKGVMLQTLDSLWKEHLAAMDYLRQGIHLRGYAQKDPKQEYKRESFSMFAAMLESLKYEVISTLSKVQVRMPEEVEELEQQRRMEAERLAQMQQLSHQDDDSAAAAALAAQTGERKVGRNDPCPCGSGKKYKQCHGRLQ

[2] = biological target: T1, Ubiquitin-activating enzyme e1, putative (Leishmania donovani (strain BPK282A1)) (UniProt E9BSI1); experiment: Leishmania donovani Ubiquitin Activating Enzyme (LdE1); assay type: functional; conditions: 30 µM
T1 sequence (whole entry): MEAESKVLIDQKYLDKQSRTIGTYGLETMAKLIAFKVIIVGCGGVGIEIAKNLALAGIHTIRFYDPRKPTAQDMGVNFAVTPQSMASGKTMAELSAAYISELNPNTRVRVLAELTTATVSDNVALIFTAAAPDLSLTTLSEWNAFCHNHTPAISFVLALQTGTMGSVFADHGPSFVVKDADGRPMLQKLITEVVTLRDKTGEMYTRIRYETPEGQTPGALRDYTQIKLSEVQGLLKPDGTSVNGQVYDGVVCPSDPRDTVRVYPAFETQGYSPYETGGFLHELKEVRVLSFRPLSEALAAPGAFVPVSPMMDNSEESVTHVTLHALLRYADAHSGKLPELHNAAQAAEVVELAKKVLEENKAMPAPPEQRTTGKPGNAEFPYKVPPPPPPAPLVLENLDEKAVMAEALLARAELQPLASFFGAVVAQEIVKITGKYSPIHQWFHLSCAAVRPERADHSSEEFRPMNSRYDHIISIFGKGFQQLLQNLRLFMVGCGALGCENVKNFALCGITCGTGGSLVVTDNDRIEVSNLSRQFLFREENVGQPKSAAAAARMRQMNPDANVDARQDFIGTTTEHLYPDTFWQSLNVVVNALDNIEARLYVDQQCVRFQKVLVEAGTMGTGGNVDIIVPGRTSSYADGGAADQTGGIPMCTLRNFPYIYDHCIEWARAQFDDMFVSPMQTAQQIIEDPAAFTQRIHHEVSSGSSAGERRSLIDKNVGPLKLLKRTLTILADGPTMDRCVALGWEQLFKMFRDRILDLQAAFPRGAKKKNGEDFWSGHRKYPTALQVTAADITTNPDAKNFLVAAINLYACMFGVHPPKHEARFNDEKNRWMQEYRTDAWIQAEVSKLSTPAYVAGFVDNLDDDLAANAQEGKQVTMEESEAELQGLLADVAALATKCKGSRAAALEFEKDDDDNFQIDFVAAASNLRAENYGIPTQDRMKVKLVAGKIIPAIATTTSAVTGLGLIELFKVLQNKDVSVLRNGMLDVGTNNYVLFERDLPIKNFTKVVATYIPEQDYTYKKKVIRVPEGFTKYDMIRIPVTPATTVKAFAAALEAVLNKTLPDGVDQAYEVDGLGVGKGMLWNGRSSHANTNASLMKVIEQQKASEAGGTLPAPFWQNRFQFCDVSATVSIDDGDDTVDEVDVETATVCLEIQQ

[3] = biological target: AMP-activated protein kinase, AMPK (Homo sapiens) (UniProt P54646+O43741+P54619+Q9UGJ0+Q9Y478+Q13131+Q9UGI9); experiment: AMP-dependent Kinase enzyme assay. An in vitro enzyme assay that detects ADP turnover that is directly proportional to AMPK activity. This uses naive AMPK that is activated during the assay with MK-8722; assay type: functional; conditions: 30 µM
[4] = biological target: Sialic acid-binding Ig-like lectin 9 (Homo sapiens) (UniProt Q9Y336); experiment: Hs-Siglec9 ALPHAscreen SOP 20170721; conditions: 10 µM
Chain of Sialic acid-binding Ig-like lectin 9 (Homo sapiens) (Q9Y336 whole entry): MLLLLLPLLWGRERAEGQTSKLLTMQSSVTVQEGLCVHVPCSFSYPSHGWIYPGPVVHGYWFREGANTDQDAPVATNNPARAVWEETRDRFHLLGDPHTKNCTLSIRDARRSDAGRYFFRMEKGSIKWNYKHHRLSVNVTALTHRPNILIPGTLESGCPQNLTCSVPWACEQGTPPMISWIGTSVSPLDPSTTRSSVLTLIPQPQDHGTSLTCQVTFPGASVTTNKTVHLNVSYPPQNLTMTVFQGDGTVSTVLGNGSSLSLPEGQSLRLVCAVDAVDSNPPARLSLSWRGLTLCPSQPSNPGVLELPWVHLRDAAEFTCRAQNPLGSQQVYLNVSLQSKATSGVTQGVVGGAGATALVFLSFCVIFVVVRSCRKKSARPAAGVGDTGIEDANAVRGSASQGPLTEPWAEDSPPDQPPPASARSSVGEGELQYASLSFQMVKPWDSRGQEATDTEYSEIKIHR

[5] = test system: Trypanosoma cruzi; experiment: Trypanosoma cruzi phosphomannomutase and mannose-1-phosphate guanylyltransferase assay; assay type: functional; conditions: 10 µM
[6] = biological target: T2, Arginase-2, mitochondrial (Homo sapiens) (UniProt P78540); experiment: in vitro enzyme assay to detect the production of urea directly proportional to the activity of Arginase II; assay type: functional; conditions: 33.3 µM; also: in the data most compounds retested in dose-response had high values
T2 sequence (whole entry): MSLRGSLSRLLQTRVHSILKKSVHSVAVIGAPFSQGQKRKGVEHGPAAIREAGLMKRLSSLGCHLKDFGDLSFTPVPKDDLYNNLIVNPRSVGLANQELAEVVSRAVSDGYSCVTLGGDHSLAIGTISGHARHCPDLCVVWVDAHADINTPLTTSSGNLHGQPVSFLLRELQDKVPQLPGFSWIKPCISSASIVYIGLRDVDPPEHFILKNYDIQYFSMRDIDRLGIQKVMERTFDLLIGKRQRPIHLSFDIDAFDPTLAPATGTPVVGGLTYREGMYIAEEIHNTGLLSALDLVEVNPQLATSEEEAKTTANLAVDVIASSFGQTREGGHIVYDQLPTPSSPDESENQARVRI

[7] = biological target: T3, Proteasome subunit beta (Trypanosoma cruzi) (UniProt O96673); experiment: Trypanosoma cruzi proteasome chymotrypsin-like activity (TcProtChymo) assay.; also: in the data most compounds retested in dose-response had high values; assay type: functional; conditions: 9.37 µM
T3 sequence (whole entry): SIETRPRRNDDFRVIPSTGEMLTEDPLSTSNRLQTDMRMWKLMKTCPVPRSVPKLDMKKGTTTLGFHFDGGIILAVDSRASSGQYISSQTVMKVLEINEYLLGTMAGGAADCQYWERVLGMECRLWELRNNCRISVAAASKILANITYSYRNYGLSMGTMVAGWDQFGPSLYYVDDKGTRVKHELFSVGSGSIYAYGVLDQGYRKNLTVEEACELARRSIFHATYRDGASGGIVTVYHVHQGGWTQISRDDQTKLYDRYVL

[8] = species on record: Homo sapiens; experiment: To identify inhibition of the IFN signalling (Jak-Stat) pathway via expression of an eGFP reporter gene under the control of an IFN-stimulated response element (ISRE) containing MxA promoter.; assay type: functional; conditions: 30 µM
[9] = biological target: T4, Tyrosyl-tRNA synthetase, putative (Trypanosoma cruzi (strain CL Brener)) (UniProt Q4DSP6); experiment: Trypanosoma cruzi tyrosyl tRNA synthetase (TcYRS) _High Tyrosine SOP; assay type: functional; conditions: 30 µM; also: in the data most compounds retested in dose-response had high values
T4 sequence (whole entry): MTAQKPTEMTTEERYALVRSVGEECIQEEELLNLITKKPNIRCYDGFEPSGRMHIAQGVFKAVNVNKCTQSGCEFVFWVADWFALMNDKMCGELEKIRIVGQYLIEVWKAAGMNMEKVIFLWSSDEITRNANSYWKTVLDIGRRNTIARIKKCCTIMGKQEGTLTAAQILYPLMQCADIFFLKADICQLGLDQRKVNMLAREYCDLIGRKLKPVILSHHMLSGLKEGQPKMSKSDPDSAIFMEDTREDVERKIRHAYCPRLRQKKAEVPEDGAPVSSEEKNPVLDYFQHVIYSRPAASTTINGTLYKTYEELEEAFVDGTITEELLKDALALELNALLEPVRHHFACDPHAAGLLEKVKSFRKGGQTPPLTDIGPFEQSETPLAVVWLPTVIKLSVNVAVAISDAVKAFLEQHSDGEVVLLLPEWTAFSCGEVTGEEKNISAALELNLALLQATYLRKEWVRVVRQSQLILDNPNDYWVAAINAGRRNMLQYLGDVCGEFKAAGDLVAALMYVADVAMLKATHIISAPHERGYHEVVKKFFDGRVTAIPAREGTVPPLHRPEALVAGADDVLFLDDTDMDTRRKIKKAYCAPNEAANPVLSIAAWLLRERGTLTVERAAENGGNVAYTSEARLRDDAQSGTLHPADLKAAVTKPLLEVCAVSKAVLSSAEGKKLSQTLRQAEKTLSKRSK

[10] = biological target: T4, Tyrosyl-tRNA synthetase, putative (Trypanosoma cruzi (strain CL Brener)); experiment: Trypanosoma cruzi tyrosyl tRNA synthetase (TcYRS) SOP; assay type: functional; conditions: 30 µM
[11] = biological target: Chromo domain-containing protein 1 (Saccharomyces cerevisiae (strain ATCC 204508 / S288c) (Baker's yeast)) (UniProt P32657); experiment: ScCHD-1 Enzyme Inhibition Assay; assay type: functional; conditions: 30 µM; also: in the data most compounds retested in dose-response had high values
Chain of Chromo domain-containing protein 1 (Saccharomyces cerevisiae (strain ATCC 204508 / S288c) (Baker's yeast)) (P32657 whole entry, the tested form may be a part): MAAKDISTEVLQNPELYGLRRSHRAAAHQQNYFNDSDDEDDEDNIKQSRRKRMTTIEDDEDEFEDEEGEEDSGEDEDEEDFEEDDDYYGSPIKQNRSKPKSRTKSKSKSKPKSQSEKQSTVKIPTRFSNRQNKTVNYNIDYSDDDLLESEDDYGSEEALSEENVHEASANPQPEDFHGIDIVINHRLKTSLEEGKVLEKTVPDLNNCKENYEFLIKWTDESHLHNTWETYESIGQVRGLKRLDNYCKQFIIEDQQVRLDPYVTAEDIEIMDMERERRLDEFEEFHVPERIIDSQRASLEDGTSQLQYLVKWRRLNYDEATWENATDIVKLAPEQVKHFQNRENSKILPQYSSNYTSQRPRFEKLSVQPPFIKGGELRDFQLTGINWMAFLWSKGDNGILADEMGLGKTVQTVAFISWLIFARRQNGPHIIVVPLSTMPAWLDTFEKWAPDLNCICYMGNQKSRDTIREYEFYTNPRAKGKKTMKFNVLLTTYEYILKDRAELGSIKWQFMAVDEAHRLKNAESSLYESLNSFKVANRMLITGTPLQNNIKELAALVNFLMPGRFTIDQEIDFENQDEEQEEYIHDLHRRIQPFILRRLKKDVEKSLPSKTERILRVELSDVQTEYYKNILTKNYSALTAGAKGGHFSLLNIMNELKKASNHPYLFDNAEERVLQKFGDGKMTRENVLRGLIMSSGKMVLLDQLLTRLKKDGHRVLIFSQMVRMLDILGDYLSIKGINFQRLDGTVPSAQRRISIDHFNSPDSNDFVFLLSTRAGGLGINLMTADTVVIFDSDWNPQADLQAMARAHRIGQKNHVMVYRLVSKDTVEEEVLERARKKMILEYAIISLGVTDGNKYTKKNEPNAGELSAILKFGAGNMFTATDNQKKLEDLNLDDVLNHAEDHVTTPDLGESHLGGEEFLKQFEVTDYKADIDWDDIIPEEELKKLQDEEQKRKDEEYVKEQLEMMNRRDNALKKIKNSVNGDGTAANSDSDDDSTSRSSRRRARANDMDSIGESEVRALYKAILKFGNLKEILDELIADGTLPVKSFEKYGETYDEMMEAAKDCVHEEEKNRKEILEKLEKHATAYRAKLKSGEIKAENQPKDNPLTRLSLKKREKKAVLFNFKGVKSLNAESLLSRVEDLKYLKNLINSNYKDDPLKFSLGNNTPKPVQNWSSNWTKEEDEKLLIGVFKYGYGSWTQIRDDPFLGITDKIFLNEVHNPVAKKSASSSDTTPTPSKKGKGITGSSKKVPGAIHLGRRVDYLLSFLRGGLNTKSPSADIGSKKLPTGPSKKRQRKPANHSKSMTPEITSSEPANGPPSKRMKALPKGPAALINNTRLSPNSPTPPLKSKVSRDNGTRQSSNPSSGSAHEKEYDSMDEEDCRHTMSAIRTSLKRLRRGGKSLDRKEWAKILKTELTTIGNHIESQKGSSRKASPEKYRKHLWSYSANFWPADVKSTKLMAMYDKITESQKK

SMILES	Percent Effect [1] [%]	Percent Effect [2] [%]	Percent Effect [3] [%]	Percent Effect [4] [%]	Percent Effect [5] [%]	Percent Effect [6] [%]	Percent Effect [7] [%]	Percent Effect [8] [%]	Percent Effect [9] [%]	Percent Effect [10] [%]	Percent Effect [11] [%]
CC(C)(C(=O)NCC1CC1)c1ccccc1F	-8.21	4.17	-4.88	2.97	-4.18	0.442	15.6	-2.36	2.1	2.56	-3.44
Cc1cnn(CC2CN(CC(=O)Nc3nnc(C)s3)CCO2)c1 (stereo unspecified)	-5.89	13.2	0.773	3.55	7.71	-0.766	6.01	-6.29	3.43	12.2	-12.5
CCC1CCCCCN1C(=O)c1nnc2ccccc2c1N (stereo unspecified)	-4.89	2.63	3.98	-3.48	-2.82	0	9.11	7.13	0	2.6	-1.43
Cc1cc(C(=O)N2CCCC(c3noc(C)n3)C2)[nH]n1 (stereo unspecified)	-10.3	15.2	-4.15	16.6	10.3	-3.04	-2.21	12.9	8.37	21.5	-9.72
Cc1cccc(C2(CNC(=O)CCN3C(=O)CCC3=O)CCCC2)c1	-5.2	10.1	1.38	0.402	5.95	-4.56	3.36	8.93	9.36	13.9	-5.07
Cc1ccsc1CN(C)C(=O)Cn1nc(-c2ccc(F)cc2)oc1=O	-0.652	13.2	1.09	-2.29	3.8	-3.55	22.5	10.2	-8.51	0	-6.06
N#CCCN(CCC#N)C(=O)CN1CCCC1Cc1cccc(F)c1 (stereo unspecified)	-3.46	0	-6.01	-7.53	3.32	1.25	24.6	-17.1	7.92	8.54	0.083
CC(=O)N1CCCC1c1cccc(Cc2ccc(F)cc2)n1 (stereo unspecified)	-4.97	5.33	10.8	3.6	5.91	-0.233	5.37	15.6	4.25	8.97	1.18
Cc1oc(C)c(C(=O)NCc2ccccc2S(=O)(=O)N(C)C)c1C	-1.39	10.5	8.5	1.67	-3.01	-3.83	8.19	2.68	1.47	7.32	-5.82
COCCc1noc(CN(C)C(=O)c2cccc(N3CCCC3=O)c2)n1	-2.59	-2.53	0.707	3.91	-1.23	-0.38	-0.246	-3.22	-0.493	-3.8	-1.74
c1ccc(-n2ccnc2)c(CNCC2CNc3ccnn3C2)c1 (stereo unspecified)	-2.24	18.2	-5.79	12.2	7.68	1.07	2.53	17.5	5.83	21.9	-7.36
